TDP1 cell CPT: growth inhibition of DT40 Tdp1-/-;hTDP1 cells with camptothecin (screen for TDP1 inhibitors); chicken DT40 Tdp1-/-;hTDP1 cells + 20 nM CPT, ATP luminescence, 48 h; Potency, µM (series often up to 46.2 µM), inactives show top-dose activity change, negative = growth inhibition, actives largely listed as inhibitors; actives 12% (n = 420,000); AID 686979; note: % is set by controls: 0 for no effect and ±100 for the full control effect; nearly all actives have a fitted effect of over 55% in size
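Chicken DT40 Tdp1-/- cells complemented with human TDP1, 400 cells/well, exposed to compounds plus 20 nM camptothecin for at least 48 h at 37 C; viability read as ATP content by CellTiter-Glo luminescence.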
DT40 TDP1 no CPT: qHTS for Inhibitors of human tyrosyl-DNA phosphodiesterase 1 (TDP1): qHTS in cells in absence of CPT; actives 15% (n = 420,000); Potency, µM (titrated, usually from 46.2 µM), without a hit: at the highest dose activity change, negative = growth inhibition, hits mostly inhibitors; DT40 Tdp1-/- hTDP1 cells, no CPT, ATP luminescence, 48 h; note: % is set by controls: 0 for no effect and ±100 for the full control effect; nearly all actives have a fitted effect of over 55% in size
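Stably hTDP1-transfected Tdp1-null chicken DT40 cells were treated with library compounds minus camptothecin and grown for at least 48 hr at 37 °C, after which cellular ATP was quantified by luminescence.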
ClpP mod: qHTS Assay for Activators of ClpP; actives 1.9% (n = 340,000); Potency, µM (series often up to 57.5 µM), for the others: at the top dose activity change, negative = active; purified B. subtilis ClpP, FRET peptide cleavage, 20 min; active = well fitted falling curve with a large enough effect; inconclusive = small, poorly fitted or top-dose-only effect; inactive = no such curve, though single readings can be large or run the other way; note: the source files actives as falling curves though it sought activators and does not explain the sign; nearly all actives have a fitted effect of over 65% in size
Target sequence (P80244 whole entry, looked up): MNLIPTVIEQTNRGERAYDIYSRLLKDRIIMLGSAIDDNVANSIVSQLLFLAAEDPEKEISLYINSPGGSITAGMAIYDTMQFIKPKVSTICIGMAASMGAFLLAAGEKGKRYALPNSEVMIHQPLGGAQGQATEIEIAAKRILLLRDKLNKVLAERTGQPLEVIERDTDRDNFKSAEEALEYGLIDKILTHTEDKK
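FRET quenching reversal measured ClpP activation: 10 microg/mL B. subtilis ClpP at pH 8 with the FRET-FV decapeptide, read at 430 nm after 320 nm excitation. The 20-min minus 0-min signal was scaled between DMSO/no-enzyme wells and ADEP (5.8 microM final).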
TDP1 block: TDP1 (human) enzyme inhibition; Q9NUW8; recombinant TDP1, AlphaScreen DNA substrate cleavage; Potency, µM (series often up to 130 µM), inactives show at the highest dose activity change, negative = inhibition, most hits filed as inhibitors; actives 0.28% (n = 350,000); note: % is set by controls: 0 for no effect and ±100 for the full control effect; nearly all actives have a fitted effect of over 40% in size
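Recombinant E. coli-expressed Tdp1 (1 nM) preincubated with compound 15 min at RT, then 5'-biotin/3'-phosphotyrosine-FITC DNA substrate (15 nM) added for 5 min. AlphaScreen beads (10 ug/ml) added, 10 min RT; tyrosine-FITC cleavage read as signal loss.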
* marks the source's active call; other numbers are inactive results; u = inconclusive; x = no result given. Sampled rows, rich in hits. Any-hit rate of the full collection: about 17%. Unless noted, calls come from the whole dose curve; as a rule, active = well fitted curve in the direction sought with a large enough effect; inconclusive = small, poorly fitted or top-dose-only effect, or another doubt; inactive = no such curve, though single readings can be large; an effect the other way counts as inactive or inconclusive. Potency is the fitted concentration of half-maximal effect.

SMILES	TDP1 cell CPT	DT40 TDP1 no CPT	ClpP mod	TDP1 block
C=CCc1cccc(/C=N/NC(=O)C(C)Nc2cccc(C)c2)c1O (centres undefined)	4.1µM*	2.9µM*	x	5%
COc1cc(-c2nc3nc[nH]n3c2Nc2ccc(C(C)C)cc2)ccc1O	23µM*	7.3µM*	2%	5%
COc1cccc(NC(=O)c2cccc(N3C(=O)C4C5C=CC(C5)C4C3=O)c2)c1 (centres undefined)	u	u	-4%	-2%
Cc1ccc(NC(=O)CSc2nn(-c3ccc(Cl)cc3)c(=S)s2)cc1S(=O)(=O)N(C)C	9.2µM*	u	1%	6%
CN(C)CCC1(C2=CCCC2)CC/C(=C/c2ccc(Cl)cc2)C1=O (centres undefined)	7.3µM*	8.2µM*	-1%	x
CCOC(=O)c1c(C)[nH]c(C)c1C(=O)COC(=O)c1c(OC)cccc1OC	-24%	u	-2%	-2%
CCCCn1c(SCC(=O)NNC(=O)c2ccco2)nnc1-c1ccco1	11%	8%	x	4%
CCN(CC)C(=O)c1cccc(-c2csc(C(O)c3cccc(Cl)c3)n2)c1 (centres undefined)	u	16µM*	-2%	x
COc1ccc(OC)c(-c2nn(-c3ccccc3)cc2C(=O)N2CCc3ccccc3C2)c1	u	u	-25%	2%
CN(C)c1ccc(C=Nc2cnc3ccccc3c2)cc1	u	u	4%	x
C[C@@H]1CC2(OC(O)[C@]3(C)O[C@H]23)O[C@H]2C[C@@]3(C)[C@@H]4CC[C@H]5C(C)(C)C(O[C@@H]6OC[C@@H](O)[C@H](O)[C@H]6O)CC[C@@]56C[C@@]46CC[C@]3(C)[C@@H]12 (some centres undefined)	x	x	x	19%
COc1cccc(O)c1CN1CCCC(C(=O)c2cccc(C(F)(F)F)c2)C1 (centres undefined)	16µM*	23µM*	x	0%
CCN(CCCNC(=O)CN1N=C(c2ccc(OC)cc2)CCC1=O)c1cccc(C)c1	u	18µM*	-6%	7%
CCCCCCCCCCCCCCCCC(C(=O)O)C(O)(CC(=O)O)C(=O)O (centres undefined)	17%	-9%	x	x
Nc1cccc2c1CN(C1CCC(=O)NC1=O)C2=O (centres undefined)	7%	-4%	x	x
O=C(Nc1ccc(F)cc1)c1nc(S(=O)(=O)Cc2ccccc2)ncc1Cl	2.1µM*	1.6µM*	1%	3%
Cc1ccc(S(=O)(=O)NCCCCCC(=O)Nc2c(C)n(C)n(-c3ccccc3)c2=O)cc1	-3%	-29%	1%	1%
COCCNCC(=O)Nc1ccccc1Sc1ccccc1	u	-3%	2%	2%
CCCn1c(SCC(=O)N2CCCC2)nc2c1c(=O)n(C)c(=O)n2C	-14%	-1%	1%	6%
CCc1cccc(C)c1Nc1c(-c2ccccc2)nc2sccn12	u	18µM*	-2%	10%
N#Cc1cccc(C=C(C(=O)c2ccccc2)c2ccccc2)c1	12µM*	19µM*	-3%	x
Cc1csc(N/N=C/c2ccc([N+](=O)[O-])cc2)n1	0%	u	x	x
COc1ccc(CCNc2nc(-c3ccncc3)cs2)cc1OC	21µM*	u	-4%	x
Cc1c(C(=O)NCc2ccccc2Cl)sc2nc3n(c(=O)c12)CCCCC3	u	26µM*	-12%	10%
CCOc1ccc(CNCc2c(C(=O)O)c(C)n(Cc3ccc(C)cc3)c2C)cc1	u	18µM*	0%	0%
O=C(Oc1oc(-c2ccco2)nc1C=Nc1ccc(Cl)cc1)c1ccco1	10µM*	9.2µM*	-10%	3%
Cc1[nH]c(C)c(S(=O)(=O)N(Cc2ccccc2)C(C)(C)C)c1C(=O)N1CCCC1	u	-30%	1%	2%
Cc1ccccc1OCCn1nc(C(=O)O)c2ccccc2c1=O	-15%	u	-1%	1%
Cc1cc(CNC(=O)c2cnn(-c3ncc4c(n3)-c3ccccc3CCC4)c2C2CC2)on1	-6%	u	x	x
O=c1cnn(Cc2ccc(Cl)c(Cl)c2)c2ccccc12	21µM*	15µM*	x	0%
